The list is not random: actives were taken first. Their share in the collection is about 2.4%.
Pol kappa inh – blocks human DNA polymerase kappa activity | Q9UBT6 | Potency, µM (top dose mostly 107 µM), without a hit: at the highest dose activity, negative = inhibition, most hits filed as inhibitors | 400,000 tested, 0.53% active | purified Pol kappa, fluorescent DNA synthesis assay, 10 min | AID 588579; also: % is scaled to controls: 0 for no effect and ±100 for the full control effect
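10 nM Pol kappa was preincubated with compounds for 15 min at room temperature. Reaction started with 50 nM (final) substrate. Fluorescence read kinetically at 0 and 10 min.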
Pol beta inh – DNA polymerase beta (human) inhibition; 340,000 tested, 1.3% active; Pol beta primer extension/strand displacement, fluorescence kinetic; Potency, µM (doses to about 114 µM), without a hit: at the highest dose activity change, negative = inhibition, hits mostly inhibitors; P06746; also: % is scaled to controls: 0 for no effect and ±100 for the full control effect
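Enzyme-only controls used 10 nM Pol beta; buffer lacking enzyme served as negative control. Compound preincubated 15 min, then 50 nM substrate added; 0 and 10 min reads at room temperature.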
POLI inh – inhibitors of human DNA polymerase iota; Pol iota fluorescent replication assay, 10 min; Potency, µM (top dose mostly 115 µM), without a hit: at the top dose activity, negative = inhibition, usual class: inhibitors; 390,000 tested, 1% active; AID 588590
Target sequence (Q9UNA4 whole entry, looked up): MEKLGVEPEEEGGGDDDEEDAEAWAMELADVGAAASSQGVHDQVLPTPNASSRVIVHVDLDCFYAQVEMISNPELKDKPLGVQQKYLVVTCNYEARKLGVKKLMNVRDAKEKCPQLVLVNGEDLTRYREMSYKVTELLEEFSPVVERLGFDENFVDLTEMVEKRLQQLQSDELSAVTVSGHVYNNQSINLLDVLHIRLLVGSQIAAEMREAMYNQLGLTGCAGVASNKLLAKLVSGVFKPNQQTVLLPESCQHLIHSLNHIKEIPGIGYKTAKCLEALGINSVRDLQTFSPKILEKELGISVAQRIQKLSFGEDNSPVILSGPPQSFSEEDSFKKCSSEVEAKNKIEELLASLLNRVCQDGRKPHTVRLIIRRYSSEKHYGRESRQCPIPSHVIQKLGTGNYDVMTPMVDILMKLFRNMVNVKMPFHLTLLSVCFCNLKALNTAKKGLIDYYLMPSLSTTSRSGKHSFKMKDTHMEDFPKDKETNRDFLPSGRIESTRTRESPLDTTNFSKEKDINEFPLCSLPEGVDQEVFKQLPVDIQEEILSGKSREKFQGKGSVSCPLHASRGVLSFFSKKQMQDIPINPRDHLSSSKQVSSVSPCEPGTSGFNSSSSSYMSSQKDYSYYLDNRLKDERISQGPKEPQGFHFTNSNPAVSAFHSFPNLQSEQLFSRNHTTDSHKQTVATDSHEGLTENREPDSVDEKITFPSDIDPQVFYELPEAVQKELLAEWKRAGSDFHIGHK
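Pol iota at 10 nM preincubated 15 min with compounds at room temperature; reaction started with fluorescent substrate, 50 nM final. Fluorescence read kinetically at 0 and 10 min; buffer-only wells as negative control.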
POLH inh – DNA polymerase eta (human) inhibition. AID 588591. recombinant Pol eta, fluorescent DNA replication assay. Potency, µM (highest dose often 114 µM), for the others: top-dose activity change, negative = inhibition, actives largely listed as inhibitors. 390,000 tested, 1.2% active; also: % is scaled to controls: 0 for no effect and ±100 for the full control effect
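Pol eta at 10 nM preincubated with compounds 15 min at room temperature; reaction started with fluorescent substrate (50 nM final) and read kinetically at 0 and 10 min.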
TDP1 block – inhibitors of human tyrosyl-DNA phosphodiesterase TDP1. 350,000 tested, 0.28% active. AID 485290. recombinant TDP1, AlphaScreen DNA substrate cleavage. Potency, µM (doses to about 130 µM), inactives show at the top dose activity change, negative = inhibition, most hits filed as inhibitors. Q9NUW8; also: % is scaled to controls: 0 for no effect and ±100 for the full control effect; nearly all actives have a fitted effect of over 40% in size
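AlphaScreen read-out: signal falls as enzyme removes the 3' tyrosine-FITC from a 5'-biotinylated DNA oligo (15 nM, 5 min, RT). Enzyme was E. coli-made recombinant Tdp1 at 1 nM, exposed to compound for 15 min beforehand; beads 10 ug/ml, 10 min.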
PGK validate – validation of Trypanosoma brucei phosphoglycerate kinase inhibitors | shares compounds with Pol kappa inh | TbPGK coupled GAPDH assay, Kinase-Glo luminescence | Potency, µM (top dose mostly 57.5 µM), for inactives: at the highest dose activity change, negative = inhibition, hits mostly inhibitors | 500 tested, 79% active | AID 686980; also: % is scaled to controls: 0 for no effect and ±100 for the full control effect; nearly all actives have a fitted effect of over 65% in size
Pol iota confirm – Human Pol iota inhibitor confirmatory assay. shares compounds with Pol kappa inh. Pol iota primer extension, TAMRA/BHQ fluorescence. Potency, µM, actives largely listed as inhibitors. 1,500 tested, 77% active. AID 720496
Active calls of the source: *; ? = inconclusive; / = not tested or not shown; [ ] = dose if it differs, or a comment. Calls follow the shape of the dose curve; as a rule, active = well fitted curve in the direction sought with a large enough effect; inconclusive = small, poorly fitted or top-dose-only effect, or another doubt; inactive = no such curve, though single readings can be large; an effect the other way counts as inactive or inconclusive. Potency is read from the fitted curve at half-maximal effect.

SMILES	Pol kappa inh	Pol beta inh	POLI inh	POLH inh	TDP1 block	Pol iota confirm	others
O=C(CNc1ccc2ccccc2c1)N/N=C/C=C/c1cccc([N+](=O)[O-])c1	-10.5%	?	?	15.8µM*	2.6%	75.2*
Cc1cc(C)cc(NC(=O)c2cc(C)nc3c2c(C)nn3-c2ccccc2)c1	-12.9%	-1.6%	-11.0%	-10.4%	2.1%	/
CC(C(=O)Nc1ccc(C(=O)O)c(O)c1)N1C(=O)/C(=C\c2ccco2)SC1=S (stereo not drawn)	0.2%	?	?	3.16µM*	/	/	PGK validate=23.1µM*
CC(C)CNC(=O)C1Nc2ccccc2C2C=CCC12 (stereo not drawn)	-15.0%	/	?	-15.2%	/	/
CCn1ccc2c(OCC(=O)Nc3ccccc3C(F)(F)F)cccc2c1=O	-3.9%[60.1 µM]	7.9%	34.3%	-17.0%	0.0%	/
COc1cc(O)c2c(c1)C(=O)c1cc(C)cc(O)c1C2=O	?	/	/	/	9.7%[56.1 µM]	/
CCOC(=O)c1oc2cc(O)cc(O)c2c(=O)c1OCc1ccccc1	-1.0%	/	31.7%	-16.4%	/	/
COc1ccc2oc(C(=O)Nc3nccs3)c(C)c2c1	7.1%	/	17.7%	-20.7%	/	/
O=C(NCc1ccco1)c1ccc(S(=O)(=O)N2CCCCC2)cc1	-6.8%	3.1%	-11.9%	-3.6%	0.0%	/
CC(=O)c1ccc(NC(=O)CC2Nc3cccc4cccc(c34)NC2=O)cc1 (stereo not drawn)	?	?	?	-0.5%	4.9%	/
O=c1c(OC2OC(CO)C(O)C(O)C2O)c(-c2ccc(O)c(O)c2)oc2cc(O)cc(O)c12 (stereo not drawn)	17.8µM*	-19.2%	25.1µM*	?	-2.7%	/	PGK validate=?
O=c1[nH]c(Nc2nc3ccccc3o2)nc2c1CCCC2	-6.2%	2.1%	6.3%	-1.4%	9.2%	/
COc1ccc(Cn2c(-c3ccccc3)nc3c(c(=O)c4ccccc4n3C)c2=O)cc1	-0.7%	-1.3%	4.9%	?	-3.0%	42.3*
Cc1ccc(NC(=O)CN2C(=O)S/C(=C\c3ccc(-c4cccc(C(=O)O)c4C)o3)C2=O)cc1C	89.1µM*	10µM*	10µM*	8.91µM*	79.4µM*	/	PGK validate=4.11µM*
c1ccc(OCc2nn3c(-c4n[nH]c5c4CCC5)nnc3s2)cc1	-26.5%	?	?	?	?	/
CC(C)C(C(=O)O)N1C(=O)/C(=C/C=C/c2ccco2)SC1=S (stereo not drawn)	3.16µM*	1.58µM*	1.12µM*	0.794µM*	?	/	PGK validate=2.59µM*
CCC(=O)OC1(C)C(=O)C=C2C=C(CCCCNC(=O)OC(C)(C)C)OC=C2C1=O (stereo not drawn)	/	/	/	/	5.6%	/
CCOc1cc(N2CCOCC2)c(OCC)cc1NC(=O)c1cc(-c2ccco2)nc2ccccc12	4.0%[60.1 µM]	?	?	79.4µM*	0.0%	?
OCc1cccc(Cl)c1Cl	-11.5%[12 µM]	/	/	/	8.9%	/
CCN(CC)CCC(=O)Nc1cccc2c1C(=O)c1ccccc1C2=O	-21.0%	20µM*	15.8µM*	-28.3%	7.6%	?
COc1cc(/C=C2/SC(=O)NC2=O)ccc1OC(=O)c1ccco1	-0.6%	12.2%	2.8%	-7.5%	3.6%	/
CC1CCCC(NC(=O)COC(=O)c2ccc(Br)o2)C1C (stereo not drawn)	-0.4%	/	-10.8%	-2.9%	0.8%	/
CCOc1cccc(C(=O)N(Cc2ccc(F)cc2)Cc2ccco2)c1	-7.0%	33.1%	1.9%	-6.2%	2.3%	/
COc1ccc(C2Nc3ccccc3C(=O)N2CCCN(C)C)cc1COc1ccc(NC(C)=O)cc1 (stereo not drawn)	/	/	/	/	-0.7%	/
Cc1ccc(Nc2nc(N)nc(CSc3nnnn3-c3ccccc3)n2)cc1	-16.7%	22.4µM*	20µM*	?	79.4µM*	29.9*
SMILES	Pol kappa inh	Pol beta inh	POLI inh	POLH inh	TDP1 block	Pol iota confirm	others
NC(=O)c1c(NC(=O)C2CC=CCC2C(=O)O)sc2c1CCCCC2 (stereo not drawn)	-35.8%	20µM*	-11.1%	56.2µM*	/	/	PGK validate=13µM*
O=c1nc2c(O)cccn2c2c1c(=O)[nH]c1ccccc12	?	?	?	?	-5.7%	42.3*
CCOc1ccc(C2CC(=O)c3c([nH]c(C(=O)OC)c3C)C2)cc1OC (stereo not drawn)	0.2%	?	13.3%	15.8µM*	2.0%	?
CSc1ccc(C=NNc2ccc(S(=O)(=O)Nc3ccccc3C(=O)O)cc2[N+](=O)[O-])cc1	?	/	25.1µM*	?	-18.0%	/	PGK validate=4.11µM*
CC(C)(C)OC(=O)Cc1nnc(-c2cc3ccccc3[nH]2)s1	/	/	/	/	0.5%	/
COc1ccc(N(Cc2cccs2)C(=O)COc2ccc([N+](=O)[O-])cc2)cc1	4.3%	-13.8%	38.6%	-24.8%	1.6%	/
O=C(O)CC/C(=C\c1ccc(N2CCCC2)c([N+](=O)[O-])c1)c1nc2ccccc2s1	?	-8.0%	?	56.2µM*	/	75.2*
CCC1CCc2c(sc(NC(=O)C3CC=CCC3C(=O)O)c2C#N)C1 (stereo not drawn)	-18.2%	79.4µM*	-7.0%	?	7.9%	/	PGK validate=?
O=C(C[n+]1c(Cl)ccc2ccccc21)c1ccc2ccccc2c1	-15.4%	/	10.3%	/	/	/
COc1ccc(N=C2SC(C(N)=O)CC(=O)N2Cc2ccc3c(c2)OCO3)cc1 (stereo not drawn)	89.1µM*	?	39.8µM*	28.2µM*	-2.6%	/	PGK validate=-21.3%
O=C(NC1CCCC1)c1ccc(COCC(F)(F)C(F)F)o1	-6.4%	29.2%	0.7%[58.9 µM]	-8.9%	-2.0%	/
O=C1C=C(c2c(O)ccc3ccccc23)c2ccccc2C1=O	-2.6%	/	3.55µM*	20µM*	/	84.4*
COc1cccc(/C=C2\SC(=O)NC2=O)c1OCc1ccc(C(=O)O)cc1	-20.9%	-4.3%	20.9%	-4.1%	?	/
CCOc1ccc(CC(=O)NCc2ccc3c(c2)CCN3C(=O)c2ccc(F)cc2)cc1OCC	-1.8%[60.1 µM]	2.7%	13.9%	-22.1%	0.5%	/
CC(=O)c1cccc(Nc2nc(-c3ccccc3)nc3ccccc23)c1	-14.0%	17.4%	83.2%	-9.3%	/	/
O=C(Nc1ccccn1)c1cc2ccccc2o1	-3.0%	0.9%	23.7%	-6.0%	5.0%	/	PGK validate=16.3µM*
CN(C)S(=O)(=O)c1cccc(NC(=O)COC(=O)/C=C/c2ccc3c(c2)OCO3)c1	2.7%	-4.7%	-4.0%	-4.0%	-2.6%	/
CCOc1ccc(C(=O)Nc2cc(C)ccn2)cc1	3.2%	30.3%	92.8%	-18.4%	2.6%	/	PGK validate=16.3µM*
O=C(Oc1cc(=O)oc2c1c(=O)n1c3c(cccc23)CC1)c1ccc(F)cc1	0.8%	?	?	-15.1%	6.8%	10.6*
